Results on nine compounds are retold here after PubChem BioAssay (NCATS).

“And” between values parts separate entries of the source, which are not always exact repeats. Equal values may be shown once. Inconclusive results are not listed. The source made the active and inactive calls. Unless noted, calls come from the whole dose curve; as a rule, active = well fitted curve in the direction sought with a large enough effect; inconclusive = small, poorly fitted or top-dose-only effect, or another doubt; inactive = no such curve, though single readings can be large; an effect the other way counts as inactive or inconclusive.

Test [1] can be described thus: qHTS profiling of the MIPE4 collection as inhibitors of Plasmodium falciparum (DD2) proliferation (AID 743345; call rule not given here). The note with it: P. falciparum Dd2 in erythrocytes, SYBR Green DNA, 72 h; at 28.5 µM (top of the series) unless noted. The procedure, abridged:
(§1)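 Erythrocytes infected with P. falciparum (0.3% parasitemia, 2.5% hematocrit) incubated with compounds 72 h at 37 C, 5% CO2. Lysis with saponin/Triton buffer containing SYBR Green I, overnight at room temperature in the dark; DNA fluorescence (485/535 nm) normalised to 0.29 uM artemisinin and DMSO.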

Test [2] can be described thus: qHTS profiling of the MIPE4 collection as inhibitors of Plasmodium falciparum (DD2) proliferation (Rep 2) (AID 743346; call rule not given here). The following applies: P. falciparum Dd2 in erythrocytes, SYBR Green DNA, 72 h; at 28.5 µM (top of the series) unless noted. The procedure, abridged:
as §1
Background: qHTS replaces the single test concentration by a dilution series.

Test [3] is described as follows: qHTS profiling of the MIPE4 collection as inhibitors of Plasmodium falciparum (HB3) proliferation (AID 743347; call rule not given here;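 note: plate controls were DMSO vehicle wells for no effect and artemisinin wells for full effect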). The note with it: P. falciparum HB3 in erythrocytes, SYBR Green DNA, 72 h; at 28.5 µM (top of the series) unless noted. The procedure, abridged: as §1
Test [4] is described as follows: High-throughput drug toxicity screening in the BPDCN cell line Gen2.2 (AID 1224824; call rule not given here;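 note: cells exposed to compounds for 48 h before reading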). The following applies: Gen2.2 BPDCN cells; at 45.8 µM (top of the series) unless noted. The procedure, abridged:
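CellTiter-Glo luminescence after 48 h compound exposure of Gen2.2 cells; percent activity set with DMSO as 100% and bortezomib (9.2 uM final) as 0%. Cells seeded at 500 per well, RPMI + 10% FBS, 37 °C.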

The nature of test [5]: High-throughput drug toxicity screening in the BPDCN cell line Cal-1 (AID 1224825; call rule not given here). The note with it: Cal-1 BPDCN cell viability, qHTS; at 45.8 µM (top of the series) unless noted. The essentials: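 500 Cal-1 cells/well, RPMI + glutamine + 10% FBS (phenol red-free); cpd added by pin tool; 48 h, 37C, 5% CO2; CTG 15 min RT, lumi read. Normalised: DMSO 100%, bortezomib 9.2 uM 0%.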

Test [6] is described as follows: qHTS assay for measurement of the activity of small molecule inhibitors on Zika virus induced Caspase-3 activity in human iPSC derived neural progenitor cells (hNPCs) (AID 1224857). Note: nearly all actives have a fitted effect of over 65% in size. Note: potency is the fitted concentration of half-maximal effect. The procedure, abridged: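 After overnight (16–20 h) culture at 350 cells/well, hNPCs get compound, then ZIKV 2 FFU/cell one hour later. Six hours on, Caspase-Glo 3/7 is added and luminescence measured.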

The nature of test [7]: qHTS assay for measurement of the activity of small molecule inhibitors on Zika virus induced Caspase-3 activity in human astrocytoma cells (AID 1224859). Note: potency is the fitted concentration of half-maximal effect. The procedure, abridged:
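Inhibition of Zika-induced caspase-3/7 activity: SNB-19 cells, 1 h compound pretreatment, ZIKV 2 FFU/cell for 6 h at 37 C, Caspase-Glo luminescence read-out.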

Test [8] in a line: qHTS Screen of the MIPE 4.0 Collection Against Ewings Sarcoma (RDES) (AID 1259252). Note: nearly all actives have a fitted effect of over 35% in size. Note: potency is the fitted concentration of half-maximal effect. The essentials: (§2)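 CellTiter-Glo luminescence after 48 h compound exposure (titration) gave viability; percent activity used DMSO-treated cells as no inhibition and medium-only wells as full inhibition. Cells grown in RPMI/5% FBS, dosed 4 h post-seeding.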
The nature of test [9]: qHTS Screen of the MIPE 4.0 Collection Against Ewings Sarcoma (EW8) (AID 1259255).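 For viability: 100% = DMSO-treated cells and 0% = medium-only wells without cells.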 Note: nearly all actives have a fitted effect of over 35% in size. Note: potency is the fitted concentration of half-maximal effect. The essentials: as §2
Test [10] in a line: qHTS Screen of the MIPE 4.0 Collection Against Ewings Sarcoma (TC32) (AID 1259256). Note: nearly all actives have a fitted effect of over 45% in size. Note: potency is the fitted concentration of half-maximal effect. The procedure, abridged:
as §2

The nature of test [11]: qHTS assay to identify small molecule inhibitors of chordoma cells - UCH-1 (AID 1259355). Note: % is set by controls: 0 for no effect and ±100 for the full control effect; nearly all actives have a fitted effect of over 55% in size. The essentials: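 Seed 800 cells per well; incubate overnight at 37 C, 5% CO2. Add test compounds (15 concentrations), then the auranofin–topoisomerase-agent combination. Incubate 48hr, add CellTiter-Glo, wait 30min, read luminescence.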
Test [12] in a line: qHTS assay to identify small molecule inhibitors of chordoma cells - UCH-2 (AID 1259356). Note: % is set by controls: 0 for no effect and ±100 for the full control effect.
The nature of test [13]: P-glycoprotein substrates identified in KB-3-1 adenocarcinoma cell line, qHTS therapeutic library screen (AID 1346986). Note: nearly all actives have a fitted effect of over 60% in size. The procedure, abridged:
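Cells seeded 500/well in DMEM/10% FCS; compounds pinned in dose-response; 72 h incubation; CellTiter-Glo added, 5 min, luminescence. KB-8-5-11 run ±tariquidar to test reversal of P-gp resistance.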

Test [14] can be described thus: qHTS Screen of the MIPE 4.0 Collection Against Ewings Sarcoma (TC71) (AID 1259253).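 Note: 100% = DMSO-treated cells and 0% = medium-only wells without cells; nearly all actives have a fitted effect of over 40% in size.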 The essentials:
as §2

On to `COC(=O)N[C@H](C(=O)N[C@@H](Cc1ccccc1)[C@@H](O)CN(Cc1ccc(-c2ccccn2)cc1)NC(=O)[C@@H](NC(=O)OC)C(C)(C)C)C(C)(C)C`, for which, in test [1], the parasite growth remaining, % of DMSO control (lower = more inhibition) came out at 18.2%. In test [2], the parasite growth, % of control (lower = inhibition) was 34.6%. This compound displayed a growth, % of control in test [3] of 9.81%. Besides, the cell viability, % of control (lower = more cytotoxic) in test [4] amounted to 159%. Also, in test [5], the viability (% of control) came out at 107%. For the same compound, the Potency result in [6], in test [7], in test [8], in [9] and in [10] was “inactive” each time.

Turning to `CC(=O)N1CCN(c2ccc(OC[C@H]3CO[C@](Cn4ccnc4)(c4ccc(Cl)cc4Cl)O3)cc2)CC1`, the growth, % of control in test [3] was determined as 6.71%. In addition, the cell viability, % of control (lower = more cytotoxic) in test [4] amounted to 64.7%. In addition, in [5], the viability (% of control) is 22.2%. In addition, the Potency result in test [6], in [7], in [11] and in [12] was “inactive” throughout. The Potency in test [8] was 16.6 µM (active).

For the compound `CNC[C@H](O)c1ccc(O)c(O)c1`, in test [1], the parasite growth remaining, % of DMSO control (lower = more inhibition) came to 70.6% [at 57.5 µM]. Moreover, the parasite growth, % of control (lower = inhibition) in test [2] came out at 51.2% [at 57.5 µM]. The growth, % of control in test [3] amounted to 78% [at 57.5 µM]. Besides, the cell viability, % of control (lower = more cytotoxic) in test [4] came out at 50.3% [at 92.2 µM]. Moreover, in [5], the viability (% of control) was 79.5% [at 92.2 µM]. Also, the Potency entry in test [6], in [7] and in test [12] was “inactive” each time. Moreover, the Potency in [8] is 42.9 µM (active); in test [10], 38.2 µM (active).

For `O=C(CCc1ccc(O)cc1)c1c(O)cc(O)cc1O`, in [1], the parasite growth remaining, % of DMSO control (lower = more inhibition) was 96.7%. Besides, the parasite growth, % of control (lower = inhibition) in test [2] was determined as 7.72%. Further, the growth, % of control in [3] is 5.58%. The cell viability, % of control (lower = more cytotoxic) in test [4] came to 141%. Also, in test [5], the viability (% of control) amounted to 41.1%. Further, the Potency result in test [6], in test [7] and in test [13] was “inactive” each time. The Potency is 0.166 µM (active) in [8] and 5.9 µM (active) in test [9].

Regarding `NC(=O)Cc1cccc(C(=O)c2ccccc2)c1N`, in [1], the parasite growth remaining, % of DMSO control (lower = more inhibition) amounted to 98.5%. Besides, the growth, % of control in test [3] is 95.3%. Further, in test [4], the cell viability, % of control (lower = more cytotoxic) is 108%. Also, in test [5], the viability (% of control) came to 114%. For the same compound, the Potency entry in [6], in [7] and in [9] was “inactive” throughout. For the same compound, the Potency in test [10] is 4.69 µM (active).

As to `Cc1cc(=O)oc2cc(O)ccc12`, the parasite growth remaining, % of DMSO control (lower = more inhibition) in [1] came out at 101%. Moreover, in test [2], the parasite growth, % of control (lower = inhibition) was 107%. Further, the growth, % of control in test [3] came out at 105%. The cell viability, % of control (lower = more cytotoxic) in [4] was 183%. Further, the viability (% of control) in test [5] turned out to be 104%. Besides, the Potency result in test [6], in test [7], in test [9], in [10], in test [11] and in test [12] was “inactive” in each case.

Consider `CC(C)Oc1ccc2c(=O)c(-c3ccccc3)coc2c1`, for which the parasite growth remaining, % of DMSO control (lower = more inhibition) in test [1] came out at 89.9%. In [2], the parasite growth, % of control (lower = inhibition) is 60%. For the same compound, the growth, % of control in test [3] was 54.5%. The cell viability, % of control (lower = more cytotoxic) in test [4] turned out to be 181%. Also, the viability (% of control) in test [5] was determined as 102%. The Potency was 10.5 µM (active) in test [6]; 10 µM (active) and 11.8 µM (active) in test [7]. The Potency result in [9], in [10], in test [11] and in test [12] was “inactive” each time.

`COc1ccccc1N1CCN(CCN(C(=O)C2CCCCC2)c2ccccn2)CC1`: the parasite growth remaining, % of DMSO control (lower = more inhibition) in [1] was 78.2%. Besides, the parasite growth, % of control (lower = inhibition) in test [2] worked out at 40.7%. The compound further returned a growth, % of control in test [3] of 83.7%. Further, the cell viability, % of control (lower = more cytotoxic) in test [4] came out at 39.9%. The viability (% of control) in [5] came out at 80.8%. The Potency entry in test [6], in test [8], in test [14], in test [9] and in test [10] was “inactive” in each case.

As for `O=C(O)c1cccnc1Nc1cccc(C(F)(F)F)c1`, in test [1], the parasite growth remaining, % of DMSO control (lower = more inhibition) was found to be 87.2%. Also, the parasite growth, % of control (lower = inhibition) in [2] is 77.4%. Besides, in [3], the growth, % of control amounted to 74%. Besides, in test [4], the cell viability, % of control (lower = more cytotoxic) was 122%. Besides, in test [5], the viability (% of control) came to 88.7%. Moreover, the Potency entry in [6], in [8], in test [14], in test [9], in [10] and in test [11] was “inactive” each time. Further, the Potency result in test [12] was “inactive”.
